{"source": "paper PMC5540273", "about": "(PLoS ONE, 2017);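 note: kd values determined as follow-up on hits from a single-replicate KINOMEscan panel screen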", "key": {"JNK3": {"tested_on": "T1, JNK3", "T1 construct": "gene MAPK10"}, "LZK": {"tested_on": "T2, LZK", "T2 construct": "gene MAP3K13"}}, "data": [{"smiles": "COC(=O)c1c(-c2ccccc2)c2cc(OC)ccc2c(=O)n1Cc1ccccc1", "values": [{"measurement": "Kd", "setting": "JNK3", "result": 0.11, "unit": "µM"}]}, {"smiles": "COc1ccc(C2=C(Nc3cccc(C(=O)O)c3)C(=O)NC2=O)cc1", "note": "[SB-390765]", "values": [{"measurement": "Kd", "setting": "LIMK1", "result": "> 10", "unit": "µM"}]}, {"smiles": "Cn1ccc2ncnc(Oc3cccc(C(=O)Nc4ccccc4)c3)c21", "values": [{"measurement": "Kd", "setting": "LIMK1", "result": "> 10", "unit": "µM"}]}, {"smiles": "O=c1cc(N2CCOCC2)nc2n(Cc3cccc(Cl)c3Cl)ccn12", "note": "[GSK2286295]", "values": [{"measurement": "Kd", "setting": "LYN", "result": "> 10", "unit": "µM"}]}, {"smiles": "O=C(Nc1n[nH]c2cc(-c3cccc(F)c3F)ccc12)C1CC1", "note": "[SB-733894]", "values": [{"measurement": "Kd", "setting": "LZK", "result": "> 10", "unit": "µM"}]}, {"smiles": "COc1cccc(-c2cc(-c3c[nH]nc3-c3ccccn3)ccn2)c1", "note": "[GW680338]", "values": [{"measurement": "Kd", "setting": "MAK", "result": "> 10", "unit": "µM"}]}, {"smiles": "Cc1cc(-c2ccc3c(c2)CC[C@@H](N[C@@H](C)c2ccccc2)C3)cnc1N.Cl", "note": "[GW412617]", "values": [{"measurement": "Kd", "setting": "MAP4K2", "result": 0.043, "unit": "µM"}]}]}
